From PubChem BioAssay
An excerpt weighted towards active compounds, which were near 12% of everything screened.
JMJD2A Tudor inh: JMJD2A Tudor domain (human) inhibition | AlphaScreen JMJD2A-Tudor / H3K4me3 peptide binding | Potency, µM (top dose mostly 114 µM), usual class: inhibitors | 4.4% of 390,000 active | AID 504339; further: nearly all actives have a fitted effect of over 50% in size
HP1b binding inh: inhibitors of HP1-beta chromodomain binding to methylated histone tails; AlphaScreen HP1-beta / biotin-H3K9me3 peptide binding; AID 540317; 0.56% of 390,000 active; Potency, µM (doses to about 114 µM), hits mostly inhibitors; further: nearly all actives have a fitted effect of over 70% in size
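AlphaScreen: HP1-beta (50 nM) preformed 30 min with biotin-H3(1-18)K9me3 peptide (50 nM) in PBS pH 7.4, 0.01% Tween-20. Compound added for 30 min at RT, then streptavidin donor/nickel chelate acceptor beads (10 ug/mL) for 30 min.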
G9a inh: inhibitors of human histone lysine methyltransferase G9a. Q96KQ7. G9a H3K9 monomethylation, AlphaScreen, 2 h. Potency, µM (top dose mostly 102 µM), hits mostly inhibitors. 8.8% of 350,000 active. AID 504332; further: nearly all actives have a fitted effect of over 75% in size
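Enzyme 20 nM + cpd, 15 min RT; add b-H3K9 pep 500 nM / SAM 20 uM; 2 h RT; anti-H3K9me1 Ab 0.5 ug/mL + SA donor / anti-rabbit acceptor beads 20 ug/mL each, 10 min; AlphaScreen read.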
Sfp inh: blocks B. subtilis Sfp PPTase activity; AID 1490; Biochemical Sfp PPTase activity, qHTS; Potency, µM, hits mostly inhibitors; 3.5% of 310,000 active; Q9F4F7;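 further: the enzyme is Sfp with the accession as filed and its product quenches rhodamine fluorescence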
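Sfp 15 nM + cpd, 15 min RT; start w/ rhodamine-CoA 5 uM, BHQ-2-YbbR 12.5 uM (final); 50 mM Hepes pH 7.6, 10 mM MgCl2, 0.01% NP-40, 0.01% BSA; read 525/598 nm at 0 and 30 min.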
PLK1 PBD inh: blocks phosphopeptide binding to human PLK1 polo-box domain. P53350. Plk1 PBD binding of FITC phosphopeptide, fluorescence polarization. Potency, µM, hits mostly inhibitors. 2.8% of 360,000 active; further: series mostly up to about 57 µM; nearly all actives have a fitted effect of over 65% in size
Target sequence (P53350 whole entry, looked up, the tested form may be a part): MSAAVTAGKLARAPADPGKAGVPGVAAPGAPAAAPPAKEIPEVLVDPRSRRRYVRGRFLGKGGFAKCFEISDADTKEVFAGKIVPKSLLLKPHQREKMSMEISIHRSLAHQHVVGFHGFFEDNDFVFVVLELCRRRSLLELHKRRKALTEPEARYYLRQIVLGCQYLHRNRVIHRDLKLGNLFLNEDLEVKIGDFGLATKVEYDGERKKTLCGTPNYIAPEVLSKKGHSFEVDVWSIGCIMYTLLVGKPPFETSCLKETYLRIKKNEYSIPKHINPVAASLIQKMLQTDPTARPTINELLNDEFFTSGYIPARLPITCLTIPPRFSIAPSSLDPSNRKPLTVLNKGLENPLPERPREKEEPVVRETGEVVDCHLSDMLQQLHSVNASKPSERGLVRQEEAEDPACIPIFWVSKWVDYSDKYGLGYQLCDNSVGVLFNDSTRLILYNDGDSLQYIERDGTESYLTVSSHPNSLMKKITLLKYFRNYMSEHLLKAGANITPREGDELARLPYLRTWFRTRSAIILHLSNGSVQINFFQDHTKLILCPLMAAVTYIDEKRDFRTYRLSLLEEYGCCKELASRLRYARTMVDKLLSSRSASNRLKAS
BAZ2B inh: BAZ2B (human) inhibition; Q9UIF8; AlphaScreen BAZ2B-H3K14Ac peptide displacement; Potency, µM (titrated, usually from 114 µM), actives largely listed as inhibitors; 4.4% of 360,000 active; AID 504333; further: nearly all actives have a fitted effect of over 60% in size
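Complex of BAZ2B and biotin-H3K14Ac (50 nM apiece) forms over 30 min at RT, then faces library compounds up to 110 uM for another 30 min; AlphaScreen beads added, 20 min dark incubation, luminescence read.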
Numbers stand for hits; – = inactive; ? = inconclusive; · = not tested or not shown; [ ] = another dose, or the depositor's remark. The call rests on the fitted dose curve; in most records, active means well fitted curve in the direction sought with a large enough effect; inconclusive means small, poorly fitted or top-dose-only effect, or another doubt; inactive means no such curve, though single readings can be large; an effect the other way counts as inactive or inconclusive.

SMILES	JMJD2A Tudor inh	HP1b binding inh	G9a inh	Sfp inh	PLK1 PBD inh	BAZ2B inh
CCc1cccc(C)c1NC(=O)Cn1nnc(-c2nc(-c3ccccc3F)no2)c1N	–	–	?	·	·	56µM
O=C1CS/C(=N\C(=O)N2c3ccccc3Sc3ccccc32)N1	?	–	5.6µM	–	–	?
C#CCOCCOCCOCCNc1nc(N2CCN(C(=O)[C@H]([C@@H](C)CC)n3cc([C@@H](N)Cc4ccc(O)cc4)nn3)CC2)nc(N2CCN(C(=O)[C@H](CCCCN)n3cc([C@@H](N)CO)nn3)CC2)n1	·	·	?	–	·	50.1µM
COc1cccc(C2C3=C(N=c4s/c(=C\c5cccc(O)c5)c(=O)n42)c2ccccc2CC3)c1OC (stereo not given)	?	?	?	–	–	–
Fc1ccccc1CSc1nnc(-c2cnccn2)n1Cc1ccco1	–	–	–	–	–	–
COc1ccc(S(=O)(=O)Nc2cccc3c2O[C@@H](CN(C)Cc2ccc(C(=O)O)cc2)[C@@H](C)CN([C@H](C)CO)C3=O)cc1	–	–	·	·	–	·
O=S(=O)(c1ccc2c(c1)OCCO2)N1CCN(c2nc(-c3ccccc3)nc3ccccc23)CC1	–	–	·	·	·	·
Cc1ccc(Nc2c(-c3cc(Br)ccc3F)nc3cc(C)ccn23)cc1	–	?	?	·	·	?
O=[N+]([O-])c1cc(C=Nc2ccc3ccccc3c2)ccc1Br	50µM	50µM	10µM	–	–	28µM
Cn1cccc1CN1CCC[C@]2(N[C@H](c3ccc(C(F)(F)F)cc3)[C@@H]3C(=O)N(Cc4ccccc4)C(=O)[C@@H]32)C1=O	·	·	·	·	–	·
CN1CCCN(C(=O)c2ccc(Cl)c(S(=O)(=O)N(C)c3ccccc3)c2)CC1	–	–	50.1µM	–	–	–
CCS(=O)(=O)N1CCN(Cc2c[nH]c3ccccc23)CC1	1.12µM	?	14.1µM	–	–	56.2µM
COC(=O)C1=C(C(=O)OC)[C@@H]2N(Cc3ccccc3)c3ccccc3[C@@]23C[C@@H](C(=O)OC)N(C(=O)c2ccco2)C3=N1	·	·	·	–	·	·
CCC(C)(C)c1ccc(OCCCC[n+]2cccc(C)c2)c(C(C)(C)CC)c1	–	–	?	31.6µM	–	–
COc1ccc(N2CCN(C(=O)c3cnc(N4CCCC4)nc3C)CC2)cc1	–	–	–[12.7 µM]	·	·	–
Cc1cccc(NC(=S)N/N=C2\CC(C)(C)Oc3ccc(O)cc32)c1	?	–	–	–	–	–
Cc1ccccc1C(=O)N1CCC(C(=O)N2CCCc3ccccc32)CC1	–	–	–[12.7 µM]	·	–	–
O=C(CC(=O)c1ccccc1)Nc1ccc(Cl)cc1	–	–	–	–	–	–
Cc1cc(Cl)c(OCCCN(C)C)c(Br)c1	8.9µM	?	11µM	–	–	–
CC(C)(C)c1ccc(OCCCNC2CCCC2)cc1	20µM	–	11.2µM	–	–	79.4µM
CC(C)c1ccc(OCC(=O)NCC(c2ccc(Cl)cc2)N2CCOCC2)cc1 (stereo not given)	–	–	–	·	·	–
CCOC(=O)c1csc(NC(=O)CCS(=O)(=O)c2ccc(Cl)cc2)n1	·	·	·	·	–	·
S=C(NCc1ccccc1)Nc1ccc(Cl)cc1	–	–	–	–	–	–
CCOC(=O)c1c(NC(=O)c2noc3c2CCCC3)sc(C)c1C	·	·	28.2µM	31.6µM	·	–
COc1cc2c(cc1OC)/C(=C/C(=O)c1ccc(C)cc1)NCC2	?	–	50µM	–	–	?
SMILES	JMJD2A Tudor inh	HP1b binding inh	G9a inh	Sfp inh	PLK1 PBD inh	BAZ2B inh
O=C(c1cc(-c2ccco2)nc2ccccc12)N1CCCC(C(F)(F)F)C1 (stereo not given)	40µM	–	–[12.7 µM]	·	?	50µM
Cc1ccc(C(=O)Nc2nnc(-c3ccncc3)o2)cc1	–	–	–	–	–	56µM
OC(C#CCN1CCCC1)(c1ccccc1)c1ccccc1	–	–	–[12.7 µM]	–	–	–
CCOc1ccccc1NC(=O)C(NCC1(N2CCCCC2)CCCCC1)c1ccccc1 (stereo not given)	79µM	–	–	?	–	79µM
O=C(N1CCc2[nH]c3ccccc3c2C1)C(F)(F)F	–	–	–	–	38µM	–
O=C(O)c1ccc2c(c1)S(=O)(=O)c1ccccc1C2=O	–	–	45µM	–	–	–
COc1ccc(OC)c(N2C(=O)[C@@H]3C(c4ccccc4Cl)=NO[C@@H]3C2=O)c1	?	17.8µM	–[2.33 µM]	–	18.9µM	31.6µM
Cc1ccc(S(=O)(=O)N2CCOC2CNC(=O)C(=O)NCc2ccc(Cl)cc2)cc1 (stereo not given)	–	–	·	–	–	–
Cc1cc(C)n(Cc2ccc(C(=O)N/N=C/c3ccc(-c4ccc([N+](=O)[O-])cc4)o3)o2)n1	50µM	?	–	?	–	20µM
O=C(NNC(=S)Nc1cccc(Cl)c1)c1ccccc1	–	–	35µM	–	–	–
Cc1ccc(NC(=O)c2cccc(S(=O)(=O)N3CCN(C)CC3)c2)cc1F	–	–	–	–	–	–
O=C(O)CCCCCN1C(=O)/C(=C\c2cn(-c3ccccc3)nc2-c2cccs2)SC1=S	40µM	–	16µM	?	–	13µM
COC(=O)c1cc2occc2n1Cc1nc(-c2ccccc2)oc1C	–	–	–	·	·	–
O=C(NCCNC1CCCCC1)c1ccco1	3.5µM	?	45µM	–	–	?
COc1ccc(CCNC(=O)C(C(=O)c2ccccc2)n2cc(Cl)ccc2=O)cc1OC (stereo not given)	–	–	50µM	–	–	–
CC(C)(C)c1ccc(C(=O)NNc2ccc(F)cc2F)cc1	89µM	–	22µM	–	?	–
CN1CCN(C2=C(NS(=O)(=O)c3cccs3)C(=O)c3ccccc3C2=O)CC1	–	–	?	–	–	–
CN(Cc1ccc(Br)cc1)CC(O)COc1cccc(Br)c1 (stereo not given)	5µM	?	22µM	–	–	79µM
O=C(NCc1ccccc1CN1CCCC1)C1CCN(C(=O)c2ccc(F)cc2)CC1	–	–	–[2.33 µM]	·	–	–
NC(=O)c1ccc(NC(=O)CSC(=O)c2ccccc2)cc1	–	–	·	·	27µM	·
O=C(NCC1CCCO1)c1ccc2c(=O)n(CCc3ccccc3)c(=O)[nH]c2c1 (stereo not given)	–	–	–[2.33 µM]	–	–	–
O=C(O)/C=C\C(=O)Nc1ccccc1N1CCN(c2ccccc2)CC1	–	–	45µM	?	–	?
OC[C@@H]1O[C@H](O)[C@H](O)[C@@H](O)[C@@H]1O	·	·	·	–	·	·
COc1ccc2[nH]c(C)c(CCNC(=S)Nc3cccc(C)c3)c2c1	?	–	45µM	–	–	35µM
COc1ccc(/C=C2/C(=O)N(c3c(F)c(F)c(F)c(F)c3F)N=C2C)cc1	–	–	–[0.501 µM]	–	6.7µM	–
Cc1[nH]c(=O)c(C#N)c(C)c1Cl	–	–	–	–	–	–
Cc1ccc(C(=O)CSC2=NC(N)=C(C#N)C3(CCCCC3)C2C(N)=O)cc1 (stereo not given)	?	?	39.8µM	44.7µM	?	–
O=C(OCC#CCSc1nnc(-c2cccc3ccccc23)o1)c1sc(Cl)c(Cl)c1Cl	–	·	·	·	·	·
CCCS(=O)(=O)NC(=O)C1(C)CCCN(C(=O)c2cccnc2Oc2ccccc2)C1 (stereo not given)	·	·	·	·	–	·
